From PubChem BioAssay AID588790 (National Center for Advancing Translational Sciences (NCATS), 2011)
In all, about 1,200 compounds went through this assay and about 85 (7%) were called active. Calls follow the shape of the full dose curve. For the sample, actives were picked, then their nearest neighbours and some compounds at random.

molecular target: Beta-2 adrenergic receptor (Homo sapiens) (UniProt P07550); assay: qHTS assay of beta-arrestin-biased ligands of beta2-adrenergic receptor: Hit Validation with GloSensor; conditions: W9-Glo22F cells, GloSensor cAMP luminescence, beta2AR agonism; activation: at 46.1 µM (top of the series); as to activation: 0% is about no effect
Sequence (P07550 whole entry, looked up): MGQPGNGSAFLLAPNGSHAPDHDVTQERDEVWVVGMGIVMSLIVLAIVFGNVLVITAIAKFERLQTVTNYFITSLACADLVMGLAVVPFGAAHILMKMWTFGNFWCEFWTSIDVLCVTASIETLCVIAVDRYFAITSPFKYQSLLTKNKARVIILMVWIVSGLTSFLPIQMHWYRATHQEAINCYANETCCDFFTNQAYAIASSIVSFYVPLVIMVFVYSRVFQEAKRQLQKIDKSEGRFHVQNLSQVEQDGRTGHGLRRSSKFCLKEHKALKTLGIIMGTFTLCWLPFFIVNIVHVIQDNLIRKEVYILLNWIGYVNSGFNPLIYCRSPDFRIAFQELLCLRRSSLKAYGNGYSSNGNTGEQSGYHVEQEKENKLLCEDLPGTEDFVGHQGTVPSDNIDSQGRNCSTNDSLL
In short: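 Luminescence measured 10 min after GloSensor reagent addition at room temperature. Preceded by compound pinning onto W9-Glo22F cells that had been cultured overnight at 37 deg C under 5% CO2.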
Potency is read from the fitted curve at half-maximal effect.

SMILES | activation | Potency
CN(c1ccccc1)S(=O)(=O)c1ccc(C(=O)Nc2nccs2)cc1 | 0.459% (inactive) | –
N#C/C(=C\c1cccc(O)c1)c1nc2ccccc2o1 | – | 6.51 µM (active)
CCC(=O)N1CCC2(CC1)Oc1ccc(Cl)cc1C(=O)C21CC(c2ccccc2)=NO1 (stereo unspecified) | – | 23.1 µM (active)
COc1cccc(C(=O)C2CCCN(Cc3cccc(-n4nc(C)cc4C)c3)C2)c1 (stereo unspecified) | 12.8% (inactive) | –
CCCC1(C(=O)OCC)NC(c2ccc(OC)cc2OC)C2C(=O)N(c3ccc4c(c3)OCCO4)C(=O)C21 (stereo unspecified) | 0.306% (inactive) | –
CCCN=C1N(CC)C[C@@H]2[C@@H]3C(=O)N(C)C(=O)[C@@H]3[C@](CC)(C(=O)OC)N12 | 0% (inactive) | –
Cc1cc(-c2n[nH]c(=S)n2/N=C/C(Cl)=C/c2ccccc2)n[nH]1 | – | 36.6 µM (active)
O=C(COc1ccc2ccccc2c1)Nc1ccc(Br)cc1C(=O)O | 0% (inactive) | –
COc1cccc(C2CC3(CC(C)(C)NC(=S)N3)Oc3cc(O)ccc32)c1 (stereo unspecified) | -2.33% (inactive) | –
O=C(N/N=C/c1ccccc1OC(=O)c1ccc2c(c1)OCO2)c1ccccc1 | 4.96% (inactive) | –
CCCOc1ccc(C(=O)Nc2nc(C)c(Cc3ccc4c(c3)OCO4)s2)cc1 | -1.01% (inactive) | –
CCOC(=O)C1=C(C)N(c2ccc(C)cc2)C(=O)/C1=C\c1ccc(O)c(OC)c1 | – | 18.4 µM (active)
COc1ccc(Oc2nc(-c3ccncc3)nc3ccccc23)cc1 | – | 29.1 µM (active)
CNC(=S)N/N=C1\CC(c2ccccc2)Oc2ccccc21 (stereo unspecified) | 3.64% (inactive) | –
O=[N+]([O-])c1cc([N+](=O)[O-])c2cc3ccccc3nc2c1 | -4.96% (inactive) | –
CC1(C)C/C(=N\NC(=S)Nc2ccccc2F)c2cc(O)ccc2O1 | 1.16% (inactive) | –
NC(=S)N=Nc1c(O)n(CCCl)c2ccccc12 | – | 25.9 µM (active)
Cc1cc(N2Cc3ccccc3C2)ccc1C=O | 0.459% (inactive) | –
Cc1nc2ccccc2c(=O)n1N | 5.81% (inactive) | –
COC(=O)c1cc2sc(Cl)cc2n1CC(=O)Nc1ccc(OC)c(OC)c1OC | 0% (inactive) | –
CCN(CC)S(=O)(=O)c1ccc(N=Nc2c(C)[nH]n(C(N)=S)c2=O)cc1 | -1.01% (inactive) | –
CN(C)C(=S)Nc1nc2ccccc2s1 | 0.459% (inactive) | –

SMILES | activation | Potency
Cn1c(/C=C/c2ccc([N+](=O)[O-])o2)nc2ccccc2c1=O | 2.48% (inactive) | –
COc1cc([N+](=O)[O-])c2nccnc2c1 | – | 16.4 µM (active)
COc1ccc(/C(C)=N/Nc2nc3ccccc3nc2C)cc1OC | – | 25.9 µM (active)
CC1=NN(C(N)=S)C(=O)C1N=Nc1ccccc1 (stereo unspecified) | – | 18.4 µM (active)
O=C(NCC1CCCO1)c1ccc(CS(=O)(=O)c2ccc(Br)cc2)o1 (stereo unspecified) | -1.01% (inactive) | –
C/C(=N\NC(=S)NCc1ccccc1)c1ccccc1F | 2.48% (inactive) | –
NC(=S)N=Nc1c(O)n(Cc2ccc(F)cc2)c2ccccc12 | 2.33% (inactive) | –
CCCN(CC(=O)Nc1ccc(Cl)cc1Cl)C(=O)/C=C/c1ccco1 | -2.33% (inactive) | –
Oc1ccc(NCc2cccc(OCc3ccccc3)c2)cc1 | 0.153% (inactive) | –
Cc1ccnc(NC(=O)c2c(-c3ccccc3Cl)noc2C)c1 | 0.153% (inactive) | –
COc1ccccc1NC(=S)N/N=C1\CC(C)(C)Oc2ccc(O)cc21 | -2.33% (inactive) | –
N#C/C(=C\c1cccc(O)c1)C(=O)Nc1ccc2c(c1)OCCO2 | -1.01% (inactive) | –
N/C(=C\C(=O)c1cc(Cl)ccc1O)C(Cl)(Cl)Cl | – | 23.1 µM (active)
CN1CCN(C(=S)NC(=O)c2ccc(Br)cc2)CC1 | – | 10.3 µM (active)
COc1cc2c(cc1OC)C(C)N(C(=O)Cn1ncc3c1-c1cc(C)ccc1OC3)CC2 (stereo unspecified) | 1.16% (inactive) | –
CCOc1ccc(CC(=O)Nc2ccc(S(=O)(=O)Nc3cc(C)on3)cc2)cc1OCC | -1.16% (inactive) | –
CCCNC(=O)Cn1cnc2sc(C(=O)Nc3ccc4c(c3)OCO4)c(C)c2c1=O | -2.33% (inactive) | –
Cc1cc(-c2n[nH]c(=S)n2/N=C/C(Br)=C/c2ccccc2)n[nH]1 | 0% (inactive) | –
O=C(NC(=S)N1CCCCCC1)c1ccccc1Cl | 0.306% (inactive) | –
Cn1c(O)c(/C=N/NC(=O)c2cc3ccccc3cc2O)c2ccccc21 | -4.96% (inactive) | –
COc1ccc(NC(=O)C(=O)NCC(c2ccco2)N2CCc3ccccc32)cc1 (stereo unspecified) | -1.16% (inactive) | –
CCNc1nc(NC(C)CC)nc(ON=C(C)C)n1 (stereo unspecified) | – | 32.6 µM (active)

SMILES | activation | Potency
COc1ccc2c(c1)c(=O)c(C(=O)c1ccccc1)cn2Cc1ccccc1 | -1.16% (inactive) | –
Oc1ccc(NCc2ccc(OCc3ccccc3)cc2)cc1 | -2.33% (inactive) | –
CCCCCCCCN1C(=O)N(C)C(N(O)C(=O)NC)C1(C)C (stereo unspecified) | -2.17% (inactive) | –
O=C1c2ccccc2[C@@H]2C[C@@H](O)[C@H](Nc3cccc4ccccc34)CCN12 | 2.48% (inactive) | –
Cc1nc(SCC(=O)N2CCOCC2)c2c3c(sc2n1)CCC3 | 4.96% (inactive) | –
C=CCn1nc([N+](=O)[O-])nc1Sc1cccc2cccnc12 | 1.16% (inactive) | –
CCCCCC1CC(/C(C)=N/NC(N)=O)OC1=O (stereo unspecified) | – | 29.1 µM (active)
Cc1ccc(/C=C2/C(=O)N(c3ccccc3)C(=S)N2C)o1 | -1.16% (inactive) | –
C/C(=N\NC(=S)NC(C)C)c1ccccc1 | 7.28% (inactive) | –
CCCC(=O)N(c1ccc(F)cc1)C1C=CS(=O)(=O)C1 (stereo unspecified) | -2.48% (inactive) | –
COc1ccc(OCCCC(=O)Nc2nc(-c3ccccn3)cs2)cc1 | 0.306% (inactive) | –
CCN(CC)c1ccc(/C=N/Nc2nc(C)cc(C)n2)cc1 | 2.48% (inactive) | –
COc1ccccc1-c1cc(C(=O)N2CCN(c3ccccc3OC)CC2)no1 | 0.153% (inactive) | –
CCOC(=O)N1C/C(=C\c2ccccc2)C(=O)/C(=C/c2ccccc2)C1 | 0.153% (inactive) | –
c1ccc(CCNc2nc(-c3ccccn3)cs2)cc1 | 7.28% (inactive) | –
C=CCn1c(-c2ccccc2)c[nH]c1=S | -2.17% (inactive) | –
O=C(CSCC(=O)Nc1cccc([N+](=O)[O-])c1)Nc1ccccc1 | 4.96% (inactive) | –
COc1ccc(C(=O)C2CCCN(Cc3cnc(N4CCCC4)s3)C2)cc1OC (stereo unspecified) | -1.16% (inactive) | –
O=C(/C=C/c1ccccc1)Oc1cccc2cccnc12 | -2.33% (inactive) | –
N#CC1=C(N)OC2=C(CC/C2=C\c2ccccc2)C1c1ccccc1 (stereo unspecified) | -1.16% (inactive) | –
CC1CN(C(=S)NC(=O)c2ccc([N+](=O)[O-])cc2)CC(C)O1 (stereo unspecified) | 0% (inactive) | –
O=C(c1ccccc1)c1ccc2nc(-c3ccco3)c(-c3ccco3)nc2c1 | – | 32.6 µM (active)
